A short description of experiment [1]: NCI Yeast Anticancer Drug Screen. Data for the rad50 strain (AID 155).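 Also: 0% = growth of vehicle-only cultures of the same strain.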 The conditions noted are these: S. cerevisiae rad50 strain growth inhibition, hits give high values. A digest of the protocol: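 Compounds were tested on a yeast strain with an engineered DNA damage repair alteration; the reported value is growth inhibition normalised to vehicle treatment.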

Experiment [2] in a line: NCI Yeast Anticancer Drug Screen. Data for the mec2-1 strain (AID 157). The conditions noted are these: S. cerevisiae mec2-1 strain, hits give high values. A digest of the protocol: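 Vehicle-treated cultures served as reference for growth inhibition of compound-exposed mec2-1 yeast.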
Experiment [3] in a line: NCI Yeast Anticancer Drug Screen. Data for the sgs1 mgt1 strain (AID 161).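 Also: 0% = growth of cultures given vehicle only.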 The following applies: S. cerevisiae sgs1 mgt1 strain, hits give high values. A digest of the protocol: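 Read-out: growth inhibition vs vehicle controls. Cells: mutant yeast strain deficient in DNA damage repair.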
Experiment [4] is described as follows: NCI Yeast Anticancer Drug Screen. Data for the cln2 rad14 strain (AID 165).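 Also: 0% = growth equal to vehicle treated cultures.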 The conditions noted are these: S. cerevisiae cln2 rad14 strain, hits give high values. A digest of the protocol:
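Each compound was tested on cln2 rad14 yeast. Inhibition of growth was calculated against vehicle-exposed controls.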

Experiment [5] can be described thus: NCI Yeast Anticancer Drug Screen. Data for the bub3 strain (AID 167). The conditions noted are these: S. cerevisiae bub3 mutant strain, hits give high values. A digest of the protocol:
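Growth of a checkpoint-deficient yeast mutant is measured after compound exposure. Values represent inhibition relative to vehicle.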

Experiment [6] in a line: NCI Yeast Anticancer Drug Screen. Data for the mlh1 rad18 strain (AID 175). The conditions noted are these: S. cerevisiae mlh1 rad18 strain growth inhibition, hits give high values. The method in brief: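 Vehicle-treated cultures served as the reference for growth inhibition in a yeast strain carrying DNA damage repair alterations exposed to each compound.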
[7] abbreviates: at 5.0 µM (retest, dose inferred, filed as 0.5).
[8] abbreviates: at 50.0 µM (retest, dose inferred, filed as 5.0).

The panel holds about 79,000 compounds, 15% with a hit somewhere; the sample as a whole holds those more often. Values without a mark were called inactive. Activity calls are given as the source filed them. Rule as the data show it: active = growth inhibition above about 70%; inactive = the rest.

With `Cc1cccc2c1C1OC(=O)C3CCC=C2C31` (configuration not stated), the growth inhibition in experiment [1] (setting [7]) was -146%; in experiment [1] (setting [8]), -134%; in experiment [1] (at 50.0 µM) it was 30.4%; in experiment [2] (setting [7]) it was -49%; in experiment [2] (setting [8]) it was -55%; in experiment [2] (at 50.0 µM), 53.9%. Moreover, the growth inhibition in experiment [3] (setting [7]) was -56%; in experiment [3] (setting [8]), -58%; in experiment [3] (at 50.0 µM), 12.8%; in experiment [4] (setting [7]), -45%; in experiment [4] (setting [8]) it was -39%; in experiment [4] (at 50.0 µM) it was 64.9%. The growth inhibition in experiment [5] (setting [7]) is -41%; in experiment [5] (setting [8]), -52%; in experiment [5] (at 50.0 µM) it was 28.1%; in experiment [6] (setting [7]) it was -107%; in experiment [6] (setting [8]) it was -101%; in experiment [6] (at 50.0 µM), 41.8%.

For `COc1ccc(C2=C(Cl)C(=O)N(c3ccc(OC)cc3OC)C(=O)C2(Cl)Cl)cc1`, the growth inhibition in experiment [1] (setting [7]) is 4%; in experiment [1] (setting [8]), 42%; in experiment [1] (at 50.0 µM), 74.5% (active); in experiment [2] (setting [7]) it was -9%; in experiment [2] (setting [8]) it was 36%; in experiment [2] (at 50.0 µM), 89.9% (active). In addition, the growth inhibition is 5% in experiment [3] (setting [7]); 54% in experiment [3] (setting [8]); 70.8% (active) in experiment [3] (at 50.0 µM); -9% in experiment [4] (setting [7]); 25% in experiment [4] (setting [8]); 44.5% in experiment [4] (at 50.0 µM). In addition, the growth inhibition in experiment [5] (setting [7]) was -5%; in experiment [5] (setting [8]), 28%; in experiment [5] (at 50.0 µM), 56.5%; in experiment [6] (setting [7]), 3%; in experiment [6] (setting [8]) it was 8%; in experiment [6] (at 50.0 µM) it was 79.8% (active).

In the case of `CCCCN(C)C(=S)N/N=C(\C)c1ccccn1`, the growth inhibition was 56% in experiment [1] (setting [7]); 99% (active) in experiment [1] (setting [8]); 99.5% (active) in experiment [1] (at 50.0 µM); 73% (active) in experiment [2] (setting [7]); 100% (active) in experiment [2] (setting [8]); 99.8% (active) in experiment [2] (at 50.0 µM). Further, the growth inhibition in experiment [3] (setting [7]) was 97% (active); in experiment [3] (setting [8]), 99% (active); in experiment [3] (at 50.0 µM), 99.7% (active); in experiment [4] (setting [7]), 95% (active); in experiment [4] (setting [8]), 98% (active); in experiment [4] (at 50.0 µM) it was 99.5% (active). Moreover, the growth inhibition is 92% (active) in experiment [5] (setting [7]); 99% (active) in experiment [5] (setting [8]); 99.5% (active) in experiment [5] (at 50.0 µM); 98% (active) in experiment [6] (setting [7]); 99% (active) in experiment [6] (setting [8]); 99.7% (active) in experiment [6] (at 50.0 µM).

As for `C[C-](O)O.O/C(=C\[C-](O)c1ccccc1)c1ccccc1.O/C(=C\[C-](O)c1ccccc1)c1ccccc1.[Nd+3]` (configuration not stated), the growth inhibition in experiment [1] (setting [7]) is 36%; in experiment [1] (setting [8]) it was 36%; in experiment [1] (at 50.0 µM) it was 90.1% (active); in experiment [2] (setting [7]), 36%; in experiment [2] (setting [8]) it was 36%; in experiment [2] (at 50.0 µM), 92.7% (active). For the same molecule, the growth inhibition in experiment [3] (setting [7]) was 42%; in experiment [3] (setting [8]), 42%; in experiment [3] (at 50.0 µM), 93.3% (active); in experiment [4] (setting [7]) it was 21%; in experiment [4] (setting [8]), 21%; in experiment [4] (at 50.0 µM), 88.7% (active). Moreover, the growth inhibition in experiment [5] (setting [7]) was 20%; in experiment [5] (setting [8]), 20%; in experiment [5] (at 50.0 µM) it was 90.2% (active); in experiment [6] (setting [7]), 30%; in experiment [6] (setting [8]), 30%; in experiment [6] (at 50.0 µM), 85.9% (active).

For the molecule `CC(C)/C=N/N(CCOC(=O)Nc1ccccc1)C(=O)Nc1ccccc1`, the growth inhibition in experiment [1] (setting [7]) was 8%; in experiment [1] (setting [8]), -6%; in experiment [1] (at 50.0 µM) it was -3.85%; in experiment [2] (setting [7]), -6%; in experiment [2] (setting [8]), -12%; in experiment [2] (at 50.0 µM) it was 14.3%. Moreover, the growth inhibition was -1% in experiment [3] (setting [7]); -6% in experiment [3] (setting [8]); -12.7% in experiment [3] (at 50.0 µM); -5% in experiment [4] (setting [7]); -1% in experiment [4] (setting [8]); 82.2% (active) in experiment [4] (at 50.0 µM). The growth inhibition was -7% in experiment [5] (setting [7]); -9% in experiment [5] (setting [8]); 16.1% in experiment [5] (at 50.0 µM); -3% in experiment [6] (setting [7]); -5% in experiment [6] (setting [8]); 6.9% in experiment [6] (at 50.0 µM).

On to `O=C1c2ccccc2-c2ccccc2C(=O)C1(Br)Br`, for which the growth inhibition in experiment [1] (setting [7]) is -5%; in experiment [1] (setting [8]) it was 8%; in experiment [1] (at 50.0 µM), 89.8% (active); in experiment [2] (setting [7]), -1%; in experiment [2] (setting [8]), -5%; in experiment [2] (at 50.0 µM), 91.1% (active). Besides, the growth inhibition is 3% in experiment [3] (setting [7]); -11% in experiment [3] (setting [8]); 88.3% (active) in experiment [3] (at 50.0 µM); -8% in experiment [4] (setting [7]); -4% in experiment [4] (setting [8]); 47.3% in experiment [4] (at 50.0 µM). Further, the growth inhibition in experiment [5] (setting [7]) is -7%; in experiment [5] (setting [8]) it was -18%; in experiment [5] (at 50.0 µM), 66.7%; in experiment [6] (setting [7]), 0%; in experiment [6] (setting [8]), -7%; in experiment [6] (at 50.0 µM) it was 96.4% (active).

On to `O=C1NN(C2=NNC3(C(=O)N2)c2ccccc2-c2ccccc23)C(c2ccccc2)=N/C1=C/c1ccc(O)cc1`, for which the growth inhibition in experiment [1] (setting [7]) was 1%; in experiment [1] (setting [8]), -14%; in experiment [1] (at 50.0 µM) it was 21.4%; in experiment [2] (setting [7]), -14%; in experiment [2] (setting [8]), 9%; in experiment [2] (at 50.0 µM), 50%. The growth inhibition in experiment [3] (setting [7]) is -9%; in experiment [3] (setting [8]) it was 23%; in experiment [3] (at 50.0 µM), 65%; in experiment [4] (setting [7]) it was -6%; in experiment [4] (setting [8]) it was 21%; in experiment [4] (at 50.0 µM), 7%. The growth inhibition in experiment [5] (setting [7]) is -14%; in experiment [5] (setting [8]), 9%; in experiment [5] (at 50.0 µM) it was 81.5% (active); in experiment [6] (setting [7]), -43%; in experiment [6] (setting [8]) it was 28%; in experiment [6] (at 50.0 µM), 83.2% (active).

Consider `Oc1c(Br)cc(Cl)cc1C(c1cc(Cl)cc(Br)c1O)C(Cl)(Cl)Cl`, for which the growth inhibition in experiment [1] (setting [7]) was 0%; in experiment [1] (setting [8]), 98% (active); in experiment [1] (at 50.0 µM) it was 96% (active); in experiment [2] (setting [7]), 2%; in experiment [2] (setting [8]), 99% (active); in experiment [2] (at 50.0 µM), 98.2% (active). Also, the growth inhibition was 3% in experiment [3] (setting [7]); 99% (active) in experiment [3] (setting [8]); 97.8% (active) in experiment [3] (at 50.0 µM); -5% in experiment [4] (setting [7]); 98% (active) in experiment [4] (setting [8]); 97.2% (active) in experiment [4] (at 50.0 µM). The growth inhibition in experiment [5] (setting [7]) was -1%; in experiment [5] (setting [8]), 98% (active); in experiment [5] (at 50.0 µM), 97.1% (active); in experiment [6] (setting [7]), 5%; in experiment [6] (setting [8]) it was 98% (active); in experiment [6] (at 50.0 µM), 90.8% (active).

Turning to `c1ccc2c(c1)[nH]c1cc3ccncc3cc12`, the growth inhibition in experiment [1] (setting [7]) was -45%; in experiment [1] (setting [8]), 90% (active); in experiment [1] (at 50.0 µM) it was 79.3% (active); in experiment [2] (setting [7]), -30%; in experiment [2] (setting [8]), 29%; in experiment [2] (at 50.0 µM), 46.9%. The growth inhibition is -24% in experiment [3] (setting [7]); 52% in experiment [3] (setting [8]); 45.6% in experiment [3] (at 50.0 µM); -13% in experiment [4] (setting [7]); 42% in experiment [4] (setting [8]); 34.7% in experiment [4] (at 50.0 µM). For the same molecule, the growth inhibition in experiment [5] (setting [7]) is -49%; in experiment [5] (setting [8]), 51%; in experiment [5] (at 50.0 µM), 34.5%; in experiment [6] (setting [7]) it was -75%; in experiment [6] (setting [8]) it was 56%; in experiment [6] (at 50.0 µM), 61.7%.

(Values after PubChem BioAssay (NCI).)
